Source: paper PMC5540273 (PLoS ONE, 2017)

Experiments:
Conditions in all cases: concentration: 1 μM, replicates: in singlicate; n = 1
[1] = system: EIF2AK1
[2] = system: EPHA1
[3] = system: EPHA2
[4] = system: EPHA3
[5] = system: EPHA4
[6] = system: EPHA5
[7] = system: EPHA6
[8] = system: EPHA7
[9] = system: EPHA8
[10] = system: EPHB1
[11] = system: EPHB2
[12] = system: EPHB3
[13] = system: EPHB4
[14] = system: EPHB6
[15] = system: ERBB2
[16] = system: ERBB3
[17] = system: ERBB4
[18] = system: T1, ERK1
T1 construct: gene MAPK3

[19] = system: T2, ERK2
T2 construct: gene MAPK1

[20] = system: T3, ERK3
T3 construct: gene MAPK6
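Further: KINOMEscan kinase panel screen.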

SMILES: Cc1ccc(NC(=O)c2cccc(C#N)c2)cc1-c1ccc(C(=O)Nc2ccncc2)cc1 [GSK1398463]
- %Inh [1]: 7%
- %Inh [2]: 12%
- %Inh [3]: 30%
- %Inh [4]: 13%
- %Inh [5]: 43%
- %Inh [6]: 0%
- %Inh [7]: 34%
- %Inh [8]: 12%
- %Inh [9]: 46%
- %Inh [10]: 22%
- %Inh [11]: 13%
- %Inh [12]: 26%
- %Inh [13]: 25%
- %Inh [14]: 2%
- %Inh [15]: 0%
- %Inh [16]: 0%
- %Inh [17]: 32%
- %Inh [18]: 0%
- %Inh [19]: 0%
- %Inh [20]: 5%

SMILES: Cn1ccc2ncnc(Oc3ccc(NC(=O)Nc4cccnc4)c(Cl)c3)c21
- %Inh [1]: 0%
- %Inh [2]: 0%
- %Inh [3]: 0%
- %Inh [4]: 4%
- %Inh [5]: 29%
- %Inh [6]: 11%
- %Inh [7]: 32%
- %Inh [8]: 7%
- %Inh [9]: 10%
- %Inh [10]: 9%
- %Inh [11]: 2%
- %Inh [12]: 12%
- %Inh [13]: 10%
- %Inh [14]: 5%
- %Inh [15]: 18%
- %Inh [16]: 2%
- %Inh [17]: 0%
- %Inh [18]: 0%
- %Inh [19]: 11%
- %Inh [20]: 0%

SMILES: C[C@@H]1CCN(C(=O)CO)C[C@@H]1N(C)c1ncnc2[nH]ccc12
- %Inh [1]: 5%
- %Inh [2]: 8%
- %Inh [3]: 0%
- %Inh [4]: 0%
- %Inh [5]: 0%
- %Inh [6]: 2%
- %Inh [7]: 0%
- %Inh [8]: 0%
- %Inh [9]: 0%
- %Inh [10]: 9%
- %Inh [11]: 0%
- %Inh [12]: 0%
- %Inh [13]: 0%
- %Inh [14]: 17%
- %Inh [15]: 19%
- %Inh [16]: 0%
- %Inh [17]: 11%
- %Inh [18]: 0%
- %Inh [19]: 0%
- %Inh [20]: 14%

SMILES: c1ccc(-c2ccc3c(-c4ccnc(Nc5ccc6c(c5)OCCO6)n4)cnn3n2)cc1 [GW818941]
- %Inh [1]: 0%
- %Inh [2]: 7%
- %Inh [3]: 18%
- %Inh [4]: 0%
- %Inh [5]: 21%
- %Inh [6]: 0%
- %Inh [7]: 12%
- %Inh [8]: 14%
- %Inh [9]: 17%
- %Inh [10]: 18%
- %Inh [11]: 3%
- %Inh [12]: 13%
- %Inh [13]: 10%
- %Inh [14]: 0%
- %Inh [15]: 21%
- %Inh [16]: 15%
- %Inh [17]: 0%
- %Inh [18]: 11%
- %Inh [19]: 6%
- %Inh [20]: 0%

SMILES: O=C(NCCCN1CCCC1=O)c1cnc(NCc2cc(Cl)ccc2Cl)nc1NC1CCNCC1
- %Inh [1]: 0%
- %Inh [2]: 9%
- %Inh [3]: 2%
- %Inh [4]: 0%
- %Inh [5]: 0%
- %Inh [6]: 2%
- %Inh [7]: 0%
- %Inh [8]: 0%
- %Inh [9]: 0%
- %Inh [10]: 7%
- %Inh [11]: 0%
- %Inh [12]: 0%
- %Inh [13]: 0%
- %Inh [14]: 19%
- %Inh [15]: 9%
- %Inh [16]: 3%
- %Inh [17]: 0%
- %Inh [18]: 0%
- %Inh [19]: 11%
- %Inh [20]: 0%

SMILES: Cc1cccc(-c2nc(Nc3ccc4[nH]nnc4c3)c3ccccc3n2)n1 [GW867587]
- %Inh [1]: 0%
- %Inh [2]: 0%
- %Inh [3]: 0%
- %Inh [4]: 0%
- %Inh [5]: 0%
- %Inh [6]: 0%
- %Inh [7]: 0%
- %Inh [8]: 0%
- %Inh [9]: 0%
- %Inh [10]: 6%
- %Inh [11]: 0%
- %Inh [12]: 0%
- %Inh [13]: 0%
- %Inh [14]: 0%
- %Inh [15]: 0%
- %Inh [16]: 0%
- %Inh [17]: 11%
- %Inh [18]: 0%
- %Inh [19]: 0%
- %Inh [20]: 0%

SMILES: COc1ccc(NC(=O)c2ccc(-c3cc(-c4nnc(C)o4)ccc3C)cc2)cc1 [GW595885]
- %Inh [1]: 0%
- %Inh [2]: 8%
- %Inh [3]: 7%
- %Inh [4]: 0%
- %Inh [5]: 7%
- %Inh [6]: 0%
- %Inh [7]: 0%
- %Inh [8]: 0%
- %Inh [9]: 6%
- %Inh [10]: 0%
- %Inh [11]: 10%
- %Inh [12]: 13%
- %Inh [13]: 6%
- %Inh [14]: 0%
- %Inh [15]: 18%
- %Inh [16]: 0%
- %Inh [17]: 7%
- %Inh [18]: 0%
- %Inh [19]: 0%
- %Inh [20]: 0%

SMILES: CC(C)(C)OC(=O)NC1CCCN(c2cc(-c3ccc4c(N)n[nH]c4c3)nc(N)n2)C1 (centres unmarked) [GSK2286096]
- %Inh [1]: 4%
- %Inh [2]: 8%
- %Inh [3]: 11%
- %Inh [4]: 0%
- %Inh [5]: 14%
- %Inh [6]: 0%
- %Inh [7]: 9%
- %Inh [8]: 0%
- %Inh [9]: 6%
- %Inh [10]: 10%
- %Inh [11]: 90.5%
- %Inh [12]: 14%
- %Inh [13]: 9%
- %Inh [14]: 0%
- %Inh [15]: 0%
- %Inh [16]: 0%
- %Inh [17]: 33%
- %Inh [18]: 0%
- %Inh [19]: 0%
- %Inh [20]: 0%

SMILES: COc1cc2c(Nc3cccc(NC(=O)c4ccccc4)c3)ncnc2cc1OCCCN1CCOCC1 [GSK223810]
- %Inh [1]: 0%
- %Inh [2]: 7%
- %Inh [3]: 29%
- %Inh [4]: 6%
- %Inh [5]: 6%
- %Inh [6]: 0%
- %Inh [7]: 2%
- %Inh [8]: 3%
- %Inh [9]: 24%
- %Inh [10]: 4%
- %Inh [11]: 0%
- %Inh [12]: 5%
- %Inh [13]: 0%
- %Inh [14]: 60%
- %Inh [15]: 18%
- %Inh [16]: 0%
- %Inh [17]: 55%
- %Inh [18]: 0%
- %Inh [19]: 0%
- %Inh [20]: 0%

SMILES: CC(C)(C)c1ccc(-n2cnc3c(N)ncnc32)cc1 [SKF-97263]
- %Inh [1]: 0%
- %Inh [2]: 14%
- %Inh [3]: 23%
- %Inh [4]: 0%
- %Inh [5]: 27%
- %Inh [6]: 0%
- %Inh [7]: 28%
- %Inh [8]: 8%
- %Inh [9]: 16%
- %Inh [10]: 3%
- %Inh [11]: 17%
- %Inh [12]: 31%
- %Inh [13]: 15%
- %Inh [14]: 9%
- %Inh [15]: 29%
- %Inh [16]: 0%
- %Inh [17]: 0%
- %Inh [18]: 7%
- %Inh [19]: 0%
- %Inh [20]: 0%

SMILES: Cl.Cl.c1ccc(-c2cc3ccncc3cc2OC2CCNCC2)cc1 [GSK1122999]
- %Inh [1]: 13%
- %Inh [2]: 11%
- %Inh [3]: 13%
- %Inh [4]: 0%
- %Inh [5]: 9%
- %Inh [6]: 0%
- %Inh [7]: 12%
- %Inh [8]: 5%
- %Inh [9]: 13%
- %Inh [10]: 25%
- %Inh [11]: 47%
- %Inh [12]: 17%
- %Inh [13]: 5%
- %Inh [14]: 11%
- %Inh [15]: 10%
- %Inh [16]: 0%
- %Inh [17]: 0%
- %Inh [18]: 0%
- %Inh [19]: 4%
- %Inh [20]: 24%

SMILES: N#Cc1ccc(Oc2ccc(Nc3ncnc4cc[nH]c34)cc2Cl)cc1
- %Inh [1]: 5%
- %Inh [2]: 1%
- %Inh [3]: 0%
- %Inh [4]: 0%
- %Inh [5]: 23%
- %Inh [6]: 0%
- %Inh [7]: 23%
- %Inh [8]: 2%
- %Inh [9]: 1%
- %Inh [10]: 5%
- %Inh [11]: 8%
- %Inh [12]: 21%
- %Inh [13]: 24%
- %Inh [14]: 33%
- %Inh [15]: 79%
- %Inh [16]: 9%
- %Inh [17]: 76%
- %Inh [18]: 0%
- %Inh [19]: 6%
- %Inh [20]: 0%

SMILES: COc1ccc(NC(=O)Nc2ccc(C)c(-c3ccc(C(=O)Nc4ccncc4)cc3)c2)cc1 [GSK1398475]
- %Inh [1]: 0%
- %Inh [2]: 6%
- %Inh [3]: 8%
- %Inh [4]: 13%
- %Inh [5]: 1%
- %Inh [6]: 0%
- %Inh [7]: 11%
- %Inh [8]: 4%
- %Inh [9]: 14%
- %Inh [10]: 13%
- %Inh [11]: 12%
- %Inh [12]: 13%
- %Inh [13]: 13%
- %Inh [14]: 20%
- %Inh [15]: 0%
- %Inh [16]: 0%
- %Inh [17]: 19%
- %Inh [18]: 2%
- %Inh [19]: 0%
- %Inh [20]: 9%

SMILES: CCc1nc(-c2cccc(C)c2)c(-c2ccnc(NC(=O)c3ccccc3)c2)s1
- %Inh [1]: 15%
- %Inh [2]: 0%
- %Inh [3]: 0%
- %Inh [4]: 4%
- %Inh [5]: 32%
- %Inh [6]: 28%
- %Inh [7]: 45%
- %Inh [8]: 12%
- %Inh [9]: 15%
- %Inh [10]: 14%
- %Inh [11]: 4%
- %Inh [12]: 36%
- %Inh [13]: 37%
- %Inh [14]: 100%
- %Inh [15]: 46%
- %Inh [16]: 2%
- %Inh [17]: 34%
- %Inh [18]: 0%
- %Inh [19]: 40%
- %Inh [20]: 4%

SMILES: CN1CCC(n2cnc(-c3ccc(F)cc3)c2-c2ccnc(NC3CCNCC3)n2)CC1 [SB-229482]
- %Inh [1]: 0%
- %Inh [2]: 0%
- %Inh [3]: 5%
- %Inh [4]: 18%
- %Inh [5]: 7%
- %Inh [6]: 5%
- %Inh [7]: 5%
- %Inh [8]: 0%
- %Inh [9]: 0%
- %Inh [10]: 0%
- %Inh [11]: 11%
- %Inh [12]: 4%
- %Inh [13]: 0%
- %Inh [14]: 8%
- %Inh [15]: 32%
- %Inh [16]: 18%
- %Inh [17]: 4%
- %Inh [18]: 0%
- %Inh [19]: 14%
- %Inh [20]: 30%

SMILES: Cl.Cn1ccc(-c2cccc(Nc3ccnc4cc(-c5nccs5)ccc34)c2)n1 [GW525701]
- %Inh [1]: 0%
- %Inh [2]: 25%
- %Inh [3]: 0%
- %Inh [4]: 100%
- %Inh [5]: 0%
- %Inh [6]: 0%
- %Inh [7]: 0%
- %Inh [8]: 6%
- %Inh [9]: 7%
- %Inh [10]: 14%
- %Inh [11]: 0%
- %Inh [12]: 9%
- %Inh [13]: 47%
- %Inh [14]: 94.2%
- %Inh [15]: 53%
- %Inh [16]: 64%
- %Inh [17]: 45%
- %Inh [18]: 0%
- %Inh [19]: 0%
- %Inh [20]: 0%
